Laboratory results: the supplement of paper PMC6555819

Legend:
Experiment in all cases: PBM binding z-score (relative to random genomic background probes); higher = stronger binding; sequences stand for … in GC…GCGATTGACAGCGTAGAATGAAGG
[1] = test system: FXR:RXRa (NR concentration 270 nM, RXRa partner concentration 90 nM)
Method in brief: (§1)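 For binding z-scores, the reference was random background probes on custom Agilent 4×180K protein-binding microarrays. These arrays were incubated 1 h with ligand-free nuclear receptor dimers in PBS pH 7.4, 2% milk, 0.02% Triton X-100, 1 mM DTT, 0.2 mg/mL BSA and 0.4 mg/ml salmon testes DNA. Fluorescence was scanned after antibody detection of each partner (one per run) and regression-normalized.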

[2] = test system: LXRa:RXRa (NR concentration 270 nM, RXRa partner concentration 90 nM)
Method in brief: as §1

[3] = test system: LXRa homodimer (NR concentration 270 nM)
Method in brief: as §1

[4] = test system: LXRb:RXRa (NR concentration 270 nM, RXRa partner concentration 90 nM)
Method in brief: as §1

[5] = test system: LXRb homodimer (NR concentration 270 nM)
Method in brief: as §1

[6] = test system: PPARa:RXRa (NR concentration 270 nM, RXRa partner concentration 90 nM)
Method in brief: as §1

[7] = test system: PPARg:RXRa (NR concentration 180 nM, RXRa partner concentration 90 nM)
Method in brief: as §1

[8] = test system: PPARg:RXRa 270nM:90nM, anti-RXR (NR concentration 270 nM, RXRa partner concentration 90 nM)
Method in brief: as §1

[9] = test system: PPARg:RXRa 30nM:10nM, anti-RXR (NR concentration 30 nM, RXRa partner concentration 10 nM)
Method in brief: as §1

[10] = test system: PPARg:RXRa 90nM:30nM, anti-RXR (NR concentration 90 nM, RXRa partner concentration 30 nM)
Method in brief: as §1

[11] = test system: PPARg:RXRa DBDmut IVT, anti-RXR (DBD mutation: RXRa K156A/R161A, NR concentration 270 nM, RXRa partner concentration 90 nM)
Method in brief: as §1

[12] = test system: PPARg:RXRa IVT, anti-PPARg (NR concentration 270 nM, RXRa partner concentration 90 nM)
Method in brief: as §1

[13] = test system: PPARg DBDmut:RXRa IVT, anti-PPARg (DBD mutation: PPARg1 K132A/R137A, NR concentration 270 nM, RXRa partner concentration 90 nM)
Method in brief: as §1

[14] = test system: PPARg DBDmut IVT, anti-PPARg (DBD mutation: PPARg1 K132A/R137A, NR concentration 270 nM)
Method in brief: as §1

[15] = test system: PPARg homodimer (NR concentration 180 nM)
Method in brief: as §1

[16] = test system: PXR:RXRa (NR concentration 270 nM, RXRa partner concentration 90 nM)
Method in brief: as §1

[17] = test system: PXR homodimer (NR concentration 270 nM)
Method in brief: as §1

[18] = test system: RARa:RXR (NR concentration 270 nM, RXRa partner concentration 90 nM)
Method in brief: as §1

[19] = test system: RARa homodimer (NR concentration 270 nM)
Method in brief: as §1

[20] = test system: RARb:RXRa (NR concentration 270 nM, RXRa partner concentration 90 nM)
Method in brief: as §1

Sequence	PBM binding z-score [1]	PBM binding z-score [2]	PBM binding z-score [3]	PBM binding z-score [4]	PBM binding z-score [5]	PBM binding z-score [6]	PBM binding z-score [7]	PBM binding z-score [8]	PBM binding z-score [9]	PBM binding z-score [10]	PBM binding z-score [11]	PBM binding z-score [12]	PBM binding z-score [13]	PBM binding z-score [14]	PBM binding z-score [15]	PBM binding z-score [16]	PBM binding z-score [17]	PBM binding z-score [18]	PBM binding z-score [19]	PBM binding z-score [20]
CGGCAAAGTTCAAGGTAACGTAACAGAAAGCAGC	6.25	5.26	1.74	3.16	-0.0277	4.47	3.94	4.6	1.59	3.43	0.813	1.56	-1.51	-0.284	2.12	4.05	2.11	3.29	0.805	5.04
CCAGACTGGTGAAAGGTAACTCAGTCTGGTACGC	-0.45	-0.241	-0.759	-0.0625	-0.842	1.46	2.67	3.83	1.66	3.26	0.00689	0.829	-0.709	-0.951	0.201	-0.0709	-0.492	0.039	-0.414	0.363
TGATATAGGTAAATGCTAGGTGAAAGTCCGATCT	0.297	0.127	0.0779	-0.0435	-0.105	1.62	1.45	1.84	1.05	1.44	4.45	3.66	0.978	0.956	0.829	-0.09	0.293	0.178	1.15	0.212
GCTAGTTGGTCAGTAAAAGGTCACACTCCGGTCG	3.15	4.29	4.97	3.76	0.637	4.19	2.49	4.24	1.86	3.7	1.66	2.87	-0.175	0.207	3.12	4.77	0.877	5.45	1.9	4.3
TCATATAGGTAAATGGTGAAAGTCGGTGTGGTAA	0.818	1.03	0.217	0.846	-0.047	1.6	1.54	3.44	4.15	3.96	3.92	2.4	0.569	0.625	1.49	0.445	0.609	0.554	1.52	0.243
CTCGAAAGGTCGGTTTAGGTGAGTATACGGATAA	2.13	1.54	-0.093	1.7	0.329	2.44	0.282	1.04	-0.0408	0.683	0.133	0.896	0.666	0.13	1.29	1.51	0.344	1.64	0.736	2.66
TCGAGTAGGTTAGGGGGATTCAGAATGGCGTCGA	0.594	0.704	0.047	2.05	5.63	1.63	1.42	3.21	2.01	2.69	2.93	3.21	2.69	5.71	1.41	1.2	0.466	0.482	0.665	1.19
CGAACTAGGTCAGAACAGGGCAGTGAAGGATGAT	1.43	0.861	-0.154	0.436	-0.443	3.09	5.03	4.3	1.73	3.33	7.23	7.22	1.72	-0.191	1.19	1.26	0.00717	0.81	0.0682	3.15
GCTTGTAGAACAAGGTTAAGAAAGACTAAGCTAA	-0.242	0.558	-0.426	0.502	-0.664	1.6	0.852	1.67	0.36	1.11	1.63	1.06	-0.311	-0.211	0.167	0.293	-0.338	0.612	-0.688	0.679
TCAGACCGGTGAAGGTAACTCAGGTACGCAGTCG	0.557	1.33	-0.308	0.535	-0.714	0.614	0.21	1.47	3.08	2.23	1.9	0.032	-0.824	-0.847	-0.31	0.238	-0.147	0.303	-0.254	0.335
ATATGTAGGTTACATCCGTGTCATTCAGGCTATG	0.799	4.06	0.794	1.81	0.59	3.6	5.07	4.33	1.88	3.27	7.68	7.5	2.03	4.51	1.36	0.878	0.202	0.935	0.528	1.28
TCTGCTAGGTCAACGATGGTCATCTAATCTGCTA	3.5	3.34	0.105	2.03	0.0541	3.37	2.78	3.34	2.08	2.79	4.28	4.02	0.183	0.11	0.637	2.1	-0.415	2.56	-0.306	4.09
TCTTGGAGGACACGAAAGGTCAGAGCTCGACATC	3.33	4.06	2.83	3.37	0.286	3.75	1.68	3.16	2.54	2.89	2.26	2.63	0.421	0.521	2.91	4.16	0.329	4.3	0.376	4.39
GCTTGGAGGACAAGGTCAGAGCTTTGTCCGTAGA	1.44	1.7	-0.316	1.03	-0.782	2.48	0.977	1.88	0.0499	1.35	1.24	1.71	-1.32	-1.05	0.764	1.76	-0.385	2.05	-0.509	3.48
TCTTGTAGATCAACAGGAGGGTAAGAAAGATCGA	0.289	0.24	-0.818	0.0772	-0.238	0.374	-0.102	1.06	2.25	1.7	1.73	0.871	0.452	0.0976	-0.361	0.00133	-0.381	-0.112	0.0256	0.107
CGAACTAGGTCAGAACAGGACAGTGACGGATGAT	1.23	0.594	-0.065	0.276	-0.492	2.87	5.01	4.26	1.69	3.39	7.03	7.13	1.03	0.514	0.929	0.794	0.206	0.633	0.383	2.99
CAAACTAGGACACAGAGGTCAAAGTCCGTGCGTA	5.53	5.78	6.08	5.13	1.79	5.73	6.63	5.99	3.64	5.73	6.49	6.69	3.32	2.78	5.68	6.16	7.13	6.38	1.48	4.28
CCTTACGCGTCACGAGGTTATAGCACGACGAGCG	0.529	0.868	0.107	0.95	0.329	1.44	1.08	0.331	-0.172	-0.00609	0.147	0.154	0.124	0.548	1.05	1.03	0.532	1.15	0.761	0.811
CGAACTAGGTCATTGACAGTACAGTGAATAGTAA	4.63	2.68	0.32	2.02	0.232	4.98	7.68	6.38	3.77	5.67	7.66	8.48	3.53	2.28	1.89	1.64	0.291	2.03	0.0313	3.67
TCTTGTAGGTCAGCAGGTTAAGAAAGCTGGCCAA	3.31	2.55	0.186	2.16	0.418	4.35	6.77	5.91	4.19	5.71	6.85	7.39	2.94	2.48	2.31	1.95	-0.0454	2.84	0.787	3.91
ATCGAAAGGTCGTGAGGTCAGTATACAGAAAGGC	6.58	5.12	1.48	4.57	1.04	5.7	5.27	5.25	2.05	3.65	0.335	2.89	1.16	0.766	3.48	5.08	0.97	5.65	1.02	5.02
CAAATTAGGTCACAGAGGTCAAAGTCCGTGCGTA	7.48	6.57	7.83	6.26	2.94	6.44	9.76	8.05	6.42	8.29	8.01	8.49	2.82	1.45	5.32	6.74	11.4	7.4	3.41	5.27
ATCTCTAGGTAAAAGTTCTGTGAATCCCGAGGAT	0.0905	0.216	0.111	-0.143	0.463	1.52	2.62	3.93	2.04	4.05	2.32	1.91	1.22	1.71	1.06	0.0852	0.034	-0.0223	0.566	0.232
CAAACTAGGTCAAAGGTCAATGTCGAGCCAACCA	8.32	7.09	4.92	6.96	2.33	7.33	14	11.7	13.6	14.2	8.75	9.22	5.2	5.46	8.27	7.07	1.86	8.9	4.59	5.51
TATACAGGGTCAGAGGCCAGAGTACGAATGTCGA	4.14	3.96	0.791	2.95	1.8	4.29	5.34	5.19	3.23	4.52	1.65	3.65	2.26	1.28	2.24	2.83	0.79	3.74	1.13	3.72
ATATGTAGGTTATCGGGGCATTCAGTTTGCGCAT	1.18	1.49	0.936	2.57	1.81	3.95	5.76	5	2.48	4.06	7.24	7.25	3.45	3.12	2.07	1.72	3	1.04	1.6	1.7
CGAACTAGGTCATCCAGGACAGTTAATACATTGA	4.18	2.59	0.501	2.29	0.155	4.77	7.57	6.32	3.81	5.9	7.93	8.11	4.57	2.72	2.19	2.02	1.63	2.6	1.19	3.72
AATACAGGGTCATCGTAGGCCAGATTACGCACAG	7.31	6.79	2.75	4.95	1.56	5.92	6.61	6.1	3.14	4.89	2.88	4.16	2.1	1.86	3.02	5.14	0.561	5.6	0.954	4.27
